# Screening results from PubChem.
# Only some compounds are listed: those with a hit (about 2.1% of all), similar ones and a draw of the others.
# GSH fluor: GSH bead compound fluorescence profile; actives 0.25% (n = 190,000); AID 1776; fluorescence (KMESF) at 10 µM; GSH beads flow cytometry, compound fluorescence 488/530 nm; active compounds read high; in the data active means fluorescence above about 89;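 further: glutathione beads carrying GST-tagged Bcl family fusion proteins plus one bare bead set; values are compound well signal with DMSO vehicle wells as background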
# Avidin fluor: compound fluoresces at 488/530 nm on avidin beads; compound fluorescence 488/530 nm, flow cytometry; active compounds read high; fluorescence (KMESF) at 10 µM; actives 0.38% (n = 220,000); in the data active means fluorescence above about 47
# PGE2 EP2 inh: inhibitors of human EP2 prostaglandin E2 receptor; C6 glioma cells expressing human EP2, cAMP TR-FRET; cells stimulated with saturating PGE2; inhibition, % at 25 µM; actives 0.52% (n = 260,000); AID 1422;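 active means percent inhibition above 40 after rounding to a whole number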;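 further: rat C6 glioma host cells with rolipram phosphodiesterase inhibitor present; the protocol text gives 20 µM as final concentration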
# Target sequence (P43116 whole entry, looked up): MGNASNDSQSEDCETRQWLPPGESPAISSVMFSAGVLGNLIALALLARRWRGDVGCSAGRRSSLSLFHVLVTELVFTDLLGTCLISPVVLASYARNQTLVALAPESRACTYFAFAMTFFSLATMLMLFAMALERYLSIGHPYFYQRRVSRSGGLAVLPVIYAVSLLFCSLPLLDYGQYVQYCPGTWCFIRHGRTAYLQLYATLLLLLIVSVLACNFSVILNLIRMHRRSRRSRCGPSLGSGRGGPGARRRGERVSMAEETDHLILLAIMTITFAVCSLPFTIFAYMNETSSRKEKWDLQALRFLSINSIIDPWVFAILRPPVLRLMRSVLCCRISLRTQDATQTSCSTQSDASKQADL
# Efa HMGR inh: blocks class II HMG-CoA reductase of Enterococcus faecalis; purified E. faecalis HMGR, NADPH absorbance 340 nm kinetic; inhibition, % at 10 µM; actives 0.41% (n = 190,000);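 active means inhibition above a set limit, the median over all tested compounds plus 3 SD, cut at about 9.5% in these data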;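 further: enzyme runs in reverse so mevalonate oxidation gives rising NADPH absorbance; 0% = complete reaction with DMSO and 100% = background rate lacking mevalonate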
# EP2 mod: modulators of human EP2 prostaglandin E2 receptor; P43116; induction, % at 25 µM; EP2-expressing cells, cAMP HTRF FRET, PGE2 co-stimulation; actives 0.83% (n = 260,000); AID 940;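 active means compounds whose cAMP rise, as percent of the full-agonist control response, exceeds 60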;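 further: rat C6 glioma line stably carrying human EP2 under a CMV promoter; the protocol text gives 20 µM as final concentration; 100% = response of wells given 1 µM PGE2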
# * = called active by the depositor; nt = not tested or not shown; ! = not confirmed by another sample.
SMILES,GSH fluor,Avidin fluor,PGE2 EP2 inh,Efa HMGR inh,EP2 mod
NNc1nc2c(Cl)ccc(Cl)c2s1,9,17,11,19*,-47
O=c1c2c3c(sc2[nH]c(=S)n1Cc1ccco1)CCC3,nt,10,40*,nt,44
C[c-]1[c-](C)[c-](C)[c-](C)[c-]1C.[Fe].c1cc2nccc(N3CCCC3)[c-]2c1 (stereo unspecified),nt,10,55*!,nt,-3
CCOc1ccc2[nH]c(=O)c(CN(Cc3ccccc3)C(CC)c3nnnn3C3CCCC3)cc2c1 (stereo unspecified),nt,nt,20,nt,62*
CN1CCN(/C(=N\O)c2nonc2N)CC1,24,5,9,-7,-17
Cc1ccccc1CS(=O)(=O)c1nnc([C@H](Cc2ccccc2)NC(=O)OC(C)(C)C)o1,6,48*,2,-1,2
CCOc1cccc2sc(NN)nc12,10,5,7,-6,-17
COc1ccc2cc(C(=O)N3CCn4c(nnc4C4CC4)C3)[nH]c2c1,nt,nt,nt,nt,-20
COc1ccc(C2SCC(C(=O)O)N2C(C)=O)cc1 (stereo unspecified),25,32,1,-7,13
CC(=O)c1ccc(N(C(=O)Cc2cccs2)C(C(=O)NC2CCCC2)c2cccs2)cc1 (stereo unspecified),nt,nt,6,nt,29
Cc1ccc(S(=O)(=O)N2CCN(C(=O)c3cccc(F)c3)CC2)cc1,27,172*,13,-3,1
COc1ccc(CNc2ncnc3c2[nH]c2ccccc23)cc1,nt,3,60*,nt,-36
COc1ccc(CNC2CCCC2)c(OC)c1OC,12,39,11,1,49
N[C@@H]1[C@@H](O[C@@H]2O[C@H](C(=O)O)[C@@H](O)[C@H](O)[C@H]2O)[C@@H](O)[C@@H](CO)O[C@@H]1O,nt,nt,13,nt,18
Cc1cc(C(=O)CNCc2ccco2)c(C)n1-c1ccc(F)cc1,248*,8,6,-2,-21
CC(=O)Nc1ccc(CN(Cc2cccnc2)C2CC(C)(C)NC(C)(C)C2)cc1,nt,nt,5,nt,-23
COc1cccc(/C=C\c2[nH]c(=O)[nH]c(=O)c2[N+](=O)[O-])c1OC,nt,nt,12,nt,-1
CCOC(=O)Cn1nnnc1CN(Cc1ccccc1)Cc1cc2c(C)cc(C)cc2[nH]c1=O,nt,nt,15,nt,65*
CC(C)(C)C1CCC2(CC1)CCN(CCCN1CCOCC1)CC2,nt,nt,44*,nt,7
CCOC(=O)CSc1nc2ccc(Nc3nc(N4CCOCC4)nc(N4CCOCC4)n3)cc2s1,21,10,72*,-8,-34
Cc1nn(CC#N)c(=O)n1-c1ccccc1,262*,7,15,-1,6
O=C(Cc1ccccc1F)N1CCC(Cn2nc(-c3ccco3)ccc2=O)CC1,nt,nt,nt,nt,-13
Cc1ccccc1NC1=NC(=S)N(c2ccccc2)C12CCCCC2,10,4,9,1,62*
Cc1ccccc1CSCC(=O)NC(=O)NCc1ccco1,261*,6,2,-2,14
O=C(O)c1ccc(-c2nc3scc(-c4ccccc4)c3c(=O)[nH]2)cc1,nt,3,41*,nt,-7
SMILES,GSH fluor,Avidin fluor,PGE2 EP2 inh,Efa HMGR inh,EP2 mod
C[C@H](Cn1nnc2ccccc21)NC(=O)CCn1c(=O)oc2ccccc21,nt,nt,5,nt,-23
Nc1c(S(=O)(=O)c2cccs2)c2nc3ccccc3nc2n1/N=C/c1cccc(O)c1,5,57*,41*,-1,-7
Clc1ccc(CN2CCCN(Cc3ccc(Cl)cc3)C2c2cc3ccccc3c3ccccc23)cc1,nt,nt,51*,nt,12
CN(C(=O)/C(=C/c1ccco1)NC(=O)c1ccccc1)C1CCCCC1,nt,nt,23,nt,58
COc1ccc2c(c1)C(=O)NC2CC(=O)NC1(c2ccccc2OC)CCCC1 (stereo unspecified),nt,nt,nt,nt,-16
CCC(c1nnnn1Cc1cccs1)N1CCN(c2ccccc2)CC1 (stereo unspecified),nt,nt,8,nt,-7
Cc1cccc2cc(C#N)c(N3CCCCC3)nc12,nt,nt,11,nt,74*
Cc1nc2ccccc2c2nn(CC(=O)Nc3ccccc3-c3ccccc3)c(=O)n12,nt,nt,4,nt,-10
Cc1ccc(C(C(=O)NC2CCCCC2)N(Cc2cccs2)C(=O)c2csnn2)o1 (stereo unspecified),nt,nt,15,nt,1
Cn1c(C(=O)N(Cc2ccccc2)Cc2cccs2)cc2sccc21,24,10,3,-2,65*!
CCOCc1c(C(=O)NC2=Nc3ccccc3NC(CC)=C2C(=O)OCC)oc2ccccc12,16,9,11,2,39
CC(=O)N1c2ccccc2C2(O)N=C(C)SC12 (stereo unspecified),6,8,42*,-1,-90
O=C(OCCN1CCCCC1)c1cccs1,nt,nt,3,nt,19
O=C(C[N+]12CN3CN(CN(C3)C1)C2)c1ccc(-c2ccccc2)cc1,nt,nt,58*,nt,4
Cc1nn(CC(=O)OC2CCCCC2)c(=O)c2cc3ccsc3n12,nt,nt,nt,nt,-46
CC(C)(C)NC(=O)CSc1nc2cc3c(cc2cc1Cc1ccccc1)OCO3,nt,nt,10,nt,81*
CCC(C)c1ccc(NC(=O)CN2CCC(N3CCCCC3)CC2)cc1 (stereo unspecified),nt,nt,9,nt,-8
Cc1cc(Cl)nc2ccc(Cc3ccc4nc(Cl)cc(C)c4c3)cc12,nt,7,42*!,nt,-13
CN(C)CCCN(Cc1cccnc1)Cc1ccccn1,nt,nt,5,nt,21
CCOC(=O)c1c(-c2ccc(C)c(C)c2)csc1NC(=O)C1CCCO1 (stereo unspecified),nt,nt,9,nt,50
CCOc1ccc2[nH]c(=O)c(-c3nc4ccccn4c3NCc3ccccc3)cc2c1,nt,nt,24,nt,-60
Cc1ccc(N(CC(=O)N2CCOCC2)S(=O)(=O)c2ccccc2)cc1,11,8,8,12*,28
O=C(CN1C(=O)NC2(CCCC2)C1=O)Nc1ccc(S(=O)(=O)N2CCOCC2)cc1,65,26,4,-1,61*
O=C(Nc1ccc(N2CCCC2)c(Cl)c1)c1ccc2c(c1)OCCO2,24,8,31,9.6*,-35
CC(C)(C)NC(=O)C(Cc1ccccc1)NS(=O)(=O)c1ccc2c(c1)CCC(=O)N2 (stereo unspecified),18,15,9,2,-8
SMILES,GSH fluor,Avidin fluor,PGE2 EP2 inh,Efa HMGR inh,EP2 mod
CN(C)Cc1cc(C(C)(C)C)ccc1-c1ccc(C(C)(C)C)cc1CN(C)C,nt,nt,50*,nt,7
COCCn1nnnc1C(c1cc2cc(C)cc(C)c2[nH]c1=O)N1CCCC2(CCCCC2)C1 (stereo unspecified),nt,nt,3,nt,13
O=c1[nH]c2ccc(Br)cc2c(-c2ccccc2)c1CN1CCOCC1,22,6,12,-3,9
Cn1c(-n2c(CCCN3C(=O)c4ccccc4C3=O)nc3ccccc3c2=O)nc2ccccc21,255*,42,18,-1,9
Cc1cc(C)c2c(=O)n(CC(=O)Nc3cccc(F)c3)sc2n1,nt,2,84*,nt,-54
Cc1nc2ccc(NC(=O)N(C(C)C)C(C)C)cc2s1,12,82*,4,-4,-25
